WRN inhibitor = WRN helicase (human) inhibition; WRN helicase unwinding, fluorescent forked duplex, kinetic; Potency, µM (doses to about 114 µM), without a hit: top-dose activity change, negative = inhibition, most hits filed as inhibitors; 360,000 tested, 0.46% active; Q14191; also: potency is read from the fitted curve at half-maximal effect; % is scaled to controls: 0 for no effect and ±100 for the full control effect; nearly all actives have a fitted effect of over 55% in size
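Primary qHTS, 1536-well format. 20 nM WRN + compound, 15 min RT; start with 100 nM forked fluorophore/quencher duplex, 2 mM ATP (final); kinetic read ex 525/em 598 nm.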
Pol iota inh = inhibitors of human DNA polymerase iota; AID 588590; Pol iota fluorescent replication assay, 10 min; 390,000 tested, 1% active; Potency, µM (doses to about 115 µM), inactives show at the top dose activity, negative = inhibition, hits mostly inhibitors; also: potency is read from the fitted curve at half-maximal effect
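Pol iota at 10 nM preincubated 15 min with compounds at room temperature; reaction started with fluorescent substrate, 50 nM final. Fluorescence read kinetically at 0 and 10 min; buffer-only wells as negative control.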
Pol eta inh-1 = blocks human DNA polymerase eta activity | Q9Y253 | 390,000 tested, 1.2% active | recombinant Pol eta, fluorescent DNA replication assay | Potency, µM (titrated, usually from 114 µM), inactives show top-dose activity change, negative = inhibition, hits mostly inhibitors; also: potency is read from the fitted curve at half-maximal effect; % is scaled to controls: 0 for no effect and ±100 for the full control effect
Target sequence (Q9Y253 whole entry, looked up): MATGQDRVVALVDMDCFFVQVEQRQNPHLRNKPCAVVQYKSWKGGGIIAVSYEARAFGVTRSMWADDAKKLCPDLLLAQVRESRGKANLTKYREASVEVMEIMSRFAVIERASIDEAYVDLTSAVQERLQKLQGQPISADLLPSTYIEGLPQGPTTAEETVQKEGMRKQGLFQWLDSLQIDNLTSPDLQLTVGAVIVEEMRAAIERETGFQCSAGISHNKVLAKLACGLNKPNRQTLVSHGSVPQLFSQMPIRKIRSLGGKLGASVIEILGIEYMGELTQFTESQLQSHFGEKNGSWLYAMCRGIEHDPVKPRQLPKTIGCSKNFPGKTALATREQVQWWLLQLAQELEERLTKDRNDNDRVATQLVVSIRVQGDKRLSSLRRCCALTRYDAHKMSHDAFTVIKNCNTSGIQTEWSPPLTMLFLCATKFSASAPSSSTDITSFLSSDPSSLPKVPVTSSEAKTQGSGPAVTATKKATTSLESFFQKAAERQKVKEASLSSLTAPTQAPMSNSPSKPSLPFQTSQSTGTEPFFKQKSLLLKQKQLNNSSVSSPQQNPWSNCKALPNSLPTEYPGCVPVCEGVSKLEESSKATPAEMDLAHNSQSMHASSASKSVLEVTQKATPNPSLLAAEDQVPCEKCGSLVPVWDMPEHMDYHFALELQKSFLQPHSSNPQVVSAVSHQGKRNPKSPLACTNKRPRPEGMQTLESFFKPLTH
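Pol eta (10 nM) was preincubated with compounds for 15 min at room temperature, after which fluorescent replication substrate (50 nM final) was added to start the reaction. Fluorescence was read kinetically at 0 and 10 min.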
Pol kappa inh-1 = inhibitors of human DNA polymerase kappa. Potency, µM (titrated, usually from 107 µM), for inactives: top-dose activity, negative = inhibition, most hits filed as inhibitors. AID 588579. 400,000 tested, 0.53% active. purified Pol kappa, fluorescent DNA synthesis assay, 10 min. Q9UBT6; also: potency is read from the fitted curve at half-maximal effect; % is scaled to controls: 0 for no effect and ±100 for the full control effect
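Readout: fluorescence, taken kinetically at 0 and 10 min. Conditions: 10 nM Pol kappa, 15 min RT compound preincubation, 50 nM substrate final. Controls: enzyme-free buffer wells.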
POLB inh = DNA polymerase beta (human) inhibition. 340,000 tested, 1.3% active. Pol beta primer extension/strand displacement, fluorescence kinetic. Potency, µM (top dose mostly 114 µM), inactives show at the top dose activity change, negative = inhibition, hits mostly inhibitors; also: potency is read from the fitted curve at half-maximal effect; % is scaled to controls: 0 for no effect and ±100 for the full control effect
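Preincubation: enzyme (10 nM) with compound, 15 min, RT. Reaction: substrate added to 50 nM final. Reads: 0 and 10 min. Analysis: normalized, Hill fit.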
FEN1 inh = inhibitors of human flap endonuclease 1; P39748; AID 588795; Recombinant FEN1 flap cleavage, fluorescence, 15 min; Potency, µM (series often up to 114 µM), for inactives: at the top dose activity change, negative = inhibition, usual class: inhibitors; 390,000 tested, 0.35% active; also: potency is read from the fitted curve at half-maximal effect; % is scaled to controls: 0 for no effect and ±100 for the full control effect; nearly all actives have a fitted effect of over 65% in size
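Steps: FEN1 (10 nM) dispensed; compound added by pin tool; 15 min at room temperature; substrate added to 50 nM final; reads at 0 min and 15 min; data normalized and fitted (four-parameter Hill).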
TbPGK inh = blocks T. brucei phosphoglycerate kinase; AID 686980; TbPGK coupled GAPDH assay, Kinase-Glo luminescence; Potency, µM (doses to about 57.5 µM), for inactives: top-dose activity change, negative = inhibition, usual class: inhibitors; 500 tested, 79% active; shares compounds with Pol kappa inh-1; also: potency is read from the fitted curve at half-maximal effect; % is scaled to controls: 0 for no effect and ±100 for the full control effect; nearly all actives have a fitted effect of over 65% in size
Pol iota confirm = Inhibitors of human DNA polymerase iota, confirmation | 1,500 tested, 77% active | shares compounds with Pol kappa inh-1 | Pol iota primer extension, TAMRA/BHQ fluorescence | AID 720496 | Potency, µM, most hits filed as inhibitors; also: potency is read from the fitted curve at half-maximal effect
GALK confirm = galactokinase (human) inhibition, confirmation. shares compounds with Pol eta inh-1. purified GALK, Kinase-Glo ATP depletion luminescence. Potency, µM (doses to about 115 µM), for inactives: top-dose activity, negative = inhibition, most hits filed as inhibitors. 150 tested, 70% active. AID 2015
Redox cycling = counter-screen for GALK inhibitors: redox cycling H2O2 generation; shares compounds with Pol eta inh-1; Phenol red-HRP H2O2 redox cycling, absorbance 600 nm; Potency, µM (series often up to 115 µM), inactives show top-dose activity change, negative = H2O2 signal, actives largely listed as inhibitors; 150 tested, 40% active; AID 2035
HEK293 tox = counter-screen for GALK inhibitors: HEK293 cell cytotoxicity | shares compounds with Pol eta inh-1 | HEK-293 viability, ATP luminescence (CellTiter-Glo), 24/48 h | Potency, µM (doses to about 46.1 µM), for the others: at the highest dose activity change, negative = cytotoxicity, usual class: inhibitors | 170 tested, 10% active | AID 2547; also: potency is read from the fitted curve at half-maximal effect; % is scaled to controls: 0 for no effect and ±100 for the full control effect
Pol kappa inh-2 = Pol kappa (human) inhibition, cherry-pick confirmation; purified Pol-kappa, fluorescent strand-displacement substrate; 920 tested, 76% active; AID 720501; Potency, µM, usual class: inhibitors; shares compounds with Pol eta inh-1; also: potency is read from the fitted curve at half-maximal effect
Pol eta inh-2 = Pol eta (human) inhibition, cherry-pick confirmation. shares compounds with Pol eta inh-1. Pol eta primer extension, TAMRA/BHQ fluorescence, 10 min. Potency, µM, hits mostly inhibitors. 2,600 tested, 64% active. AID 720502; also: potency is read from the fitted curve at half-maximal effect
* marks the source's active call; other numbers are inactive results; ? = inconclusive; . = no result shown; ! = not active in a repeat; [ ] = dose if it differs, or a comment. Only some compounds are listed: those with a hit (about 2.4% of all), similar ones and a draw of the others. Calls follow the shape of the dose curve; as a rule, active = well fitted curve in the direction sought with a large enough effect; inconclusive = small, poorly fitted or top-dose-only effect, or another doubt; inactive = no such curve, though single readings can be large; an effect the other way counts as inactive or inconclusive.

SMILES	WRN inhibitor	Pol iota inh	Pol eta inh-1	Pol kappa inh-1	POLB inh	FEN1 inh	Pol iota confirm	Pol eta inh-2	others
C=CCc1cc(/C=C/c2nc(O)c([N+](=O)[O-])c(=O)[nH]2)cc(OC)c1O	45µM*	?	11µM*	79µM*	25µM*	45µM*	?	30*
CCOC(=O)c1c(NC(=O)Cc2coc3cc(C)ccc23)sc2c1CCCC2	.	-3%	-14%	-18%	-21%	-2%	.	.
COc1ccc(/C=N/NC(=O)c2cc(O)c(O)c(O)c2)cc1Cn1cc([N+](=O)[O-])cn1	8.9µM*	3.2µM*	2.8µM*	4µM*	0.56µM*	?	8.4*	15*	TbPGK inh=?
O=C(O)CCc1ccc(-c2cccs2)n1NC(=O)c1cccs1	2%	0%	-20%	3%	?	11%	.	.
OC[C@@H]1O[C@H](O)[C@H](O)[C@@H](O)[C@@H]1O	.	.	.	-3%[60.1 µM]	.	.	.	.
Cc1ccc(C)c(N2CCN(S(=O)(=O)c3ccc(-c4cc(C(F)(F)F)on4)s3)CC2)c1	.	6%	-12%	-10%	?	1%	.	.
COc1ccc(Br)cc1/C=C/C(=O)NC(=S)Nc1ccc(Cl)c(C(=O)O)c1	-5%[11.6 µM]	17%	25µM*	2%	12%	?	.	.	Pol kappa inh-2=?
Cc1cc(C(=O)CSc2nnc(-c3ccccc3)n2C)c(C)n1C	1%	-6%	-3%	-20%	-26%	-9%	.	.
CC[N+]1(CC(=O)c2ccc(I)cc2)CCCCC1	.	5%	.	-8%	.	14%	.	.
CCOc1ccc(C(=O)Nc2ccc3oc(-c4ccc(C)cc4C)nc3c2)cc1Br	.	-10%	3%	-9%	-6%	-12%	.	.
N#Cc1c(N2CCCC2)nc(N)c2c(N)nc(N3CCCC3)cc12	-2%[11.6 µM]	2.5µM*	2.8µM*	-16%	?	?	38*	60*	GALK confirm=2.1µM*;Redox cycling=1.9µM*;HEK293 tox=-2%
O=C1CC(c2ccco2)CC(O)=C1C=Nc1ccc(Br)cc1 (stereo unspecified)	-22%	?	?	?	?	-5%	.	.
S=C(NCc1ccco1)NCc1ccco1	-4%[11.6 µM]	?	?	?	.	-1%	.	?
O=C(COC(=O)c1cc2c(s1)CCC2)Nc1ccc(F)cc1	?	20µM*	18µM*	32µM*	8.9µM*	-3%	24*	24*
O=C(COC(=O)c1ccc(OC(F)(F)F)cc1)Nc1ncccn1	?	?	18µM*	?	.	-1%	60*	76*	Pol kappa inh-2=?
COc1cc(NC(=O)c2nn(-c3ccc(F)cc3)c(=O)n(C)c2=O)cc(OC)c1OC	.	0%	-4%	-9%[60.1 µM]	34%	-9%	.	.
COc1ccc(-c2cc3ccc(O)c(CN4CCOCC4)c3oc2=O)cc1OC	.	7%	-13%	0%[60.1 µM]	5%	10%	.	.
COc1ccc(NC(=O)N2CCCC3(CCN(S(=O)(=O)c4ccccc4)CC3)C2)cc1	.	.	.	1%[60.1 µM]	.	.	.	.
O=C(C[n+]1ccccc1)c1ccc(I)cc1	.	28%	.	1%	.	12%	.	.
Cc1nn(CCC(=O)N2CCN(c3ccccc3)CC2)c(C)c1S(=O)(=O)N1CCCC1	.	-14%	-13%	-3%[60.1 µM]	-17%	-5%	.	.
COc1ccc(CCNC(=O)c2cc(-c3ccco3)nc3ccccc23)cc1	?	22µM*	8.9µM*	79µM*	.	-15%	34*	67*
O=C(O)C1C2C=CC(CC2)C1C(=O)O (stereo unspecified)	?	?	11µM*	?	18µM*	-4%	.	?	TbPGK inh=12µM*;Pol kappa inh-2=30*
C/C(N)=C(/C#N)C(=O)CSc1nc2ccccc2c(=O)n1Cc1ccc(F)cc1	-17%[11.6 µM]	11µM*	20µM*	79µM*	7.9µM*	?	42*	48*	Pol kappa inh-2=38*
CC(C)c1ccc(Cn2cnc3c(cnn3C(C)(C)C)c2=O)cc1	.	-7%	.	0%	.	-18%	.	.
Cc1ccc(NC(=O)Cn2cc(S(=O)(=O)Cc3ccc(F)cc3)c3ccccc32)cc1Cl	.	79µM*	18µM*	?	25µM*	-12%	47*	43*
SMILES	WRN inhibitor	Pol iota inh	Pol eta inh-1	Pol kappa inh-1	POLB inh	FEN1 inh	Pol iota confirm	Pol eta inh-2	others
COc1ccc(C(CC(=O)N2CCCC2)c2c(OC)cc(OC)c3c(-c4ccccc4)cc(=O)oc23)cc1 (stereo unspecified)	-11%[11.6 µM]	71µM*	?	79µM*	35µM*	-20%	34*	76*
CC(C)(C)OC(=O)NS(=O)(=O)Nc1ccccc1Br	.	-17%	.	-7%	.	-11%	.	.
O=C1C(SCCO)=C(SCCO)C(=O)c2ccccc21	79µM*	1.1µM*!	16µM*	?	5%[57.1 µM]	?	24*	24*	GALK confirm=19µM*;Redox cycling=11µM*;HEK293 tox=?
CCOC(=O)CC(NC(=O)CCc1c(C)nc2c(c1C)c(=O)n(C)c(=O)n2C)c1ccc(OCC)c(OC)c1 (stereo unspecified)	.	43%	-25%	-4%	-1%	-8%	.	.
CCCSc1nnc(NC(=O)CSc2sc3c(O)cc(=O)[nH]c3c2C#N)s1	10µM*	8.9µM*	3.2µM*	20µM*	20µM*	35µM*	67*	30*	Pol kappa inh-2=11*
C[N+]1(CC(=O)c2ccc3c(c2)CCCC3)CCOCC1	.	35%	.	6%	.	-21%	.	.
